# PubChem BioAssay
# Test: small-molecule binders of probe aInhba, primary screen, biochemical, small-molecule microarray, 635/667 nm fluorescence (AID 1148);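 note: score merges 667nm spot fluorescence with signal-to-noise for antibody binding to printed compounds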
# Details: higher = more signal
row,Structure (SMILES),composite z-score
1,C=CC[C@@H]1C=C[C@H](ON=C2c3cc(OC)ccc3O[C@H](c3cccc(OC)c3)[C@H]2O)[C@@H](CO)O1,-0.182
2,COCCOC(=O)N1C(=O)[C@@]2(c3cc(C#CCNC(N)=O)ccc31)[C@H](c1ccc(O)cc1)N1[C@H](c3ccccc3)[C@H](c3ccccc3)OC(=O)[C@H]1[C@@H]2C(=O)N1CCCCCCC1,-0.186
3,CC(C)(C)N1C(=O)[C@H]2[C@H]3[C@H](O)[C@H](O)CC(=NOCc4ccccc4)[C@@H]3CC[C@H]2C1=O,-0.0986
4,O=C1C[C@]2(c3ccc([N+](=O)[O-])cc3)C(=O)N(CCN3CCOCC3)c3cc(CO)ccc3[C@H]2N1CC12CC3CC(CC(C3)C1)C2,-0.122
5,CC[C@@H](c1ccccc1)n1c(=O)n2n(c1=O)[C@H]1[C@H](O)[C@@H]3O[C@@H]3C(=NOCC(C)C)[C@H]1CC2,-0.0405
6,O=C1[C@H]2[C@H]3[C@H](O)[C@H](O)CC(=NO[C@@H]4O[C@H](CO)[C@@H](O)[C@H](O)[C@H]4O)[C@@H]3CC[C@H]2C(=O)N1Cc1ccc2c(c1)OCO2,-0.0506
7,CC(C)=C1C(=O)C(c2ccccc2)=C2CN3C(=O)N(CCc4ccccc4)C(=O)[C@]3(Cc3ccc(F)cc3)[C@H]21,0.205
8,CO[C@@H]1COC(=O)CCC[C@@H](C)[C@H](OC)COC(=O)[C@H](Cc2ccccc2)NC(=O)CC=C[C@H]1C,-0.159
9,Cc1ccc(F)cc1S(=O)(=O)N[C@@H]1CCN(Cc2ccc(CC(C)C)cc2)C1,-0.231
10,CC(C)[Si]1(C(C)C)O[C@@H](c2ccccc2)c2cc(C3CC3)nc(-c3ccccc3)c21,-0.207
11,COC(=O)[C@@]1(Cc2ccc(F)cc2)[C@H]2c3cc(C(=O)N(C)C)n(Cc4ccc(OC)c(OC)c4)c3C[C@H]2CN1C(=O)c1ccccc1,0.351
12,CCOC(=O)CCN1C(=O)[C@H]2[C@H]3[C@H](O)C=CC(=O)[C@@H]3CC[C@H]2C1=O,0.0104
13,C[C@H](c1ccccc1)N1C(=O)[C@H]2[C@@H]3C(=CC[C@H]2C1=O)C(=O)[C@H]1O[C@H]1[C@H]3O,-0.0474
14,CS(=O)(=O)CCOC(=O)C1=CC(CCCO)=CC(c2cccs2)N(Cc2cccc(OC(F)(F)F)c2)C=C1C(=O)OCCS(C)(=O)=O (stereo unspecified),0.245
15,O=C1[C@H]2[C@H]3[C@H](O)[C@H](O)CC(=NO[C@@H]4O[C@H](CO)[C@@H](O)[C@H](O)[C@H]4O)[C@H]3CC[C@H]2C(=O)N1Cc1ccc2c(c1)OCO2,-0.0719
16,Cc1cc2c(nc1C)CCCN2CC(C)ON=C1[C@H]2CCn3c(=O)n(-c4ccccc4)c(=O)n3[C@H]2[C@H](O)[C@@H]2O[C@H]12 (stereo partly specified),0.0301
17,Cc1cc(C)c(-c2cc([C@H](C)ON=C3[C@H]4CCn5c(=O)n(-c6ccccc6)c(=O)n5[C@H]4[C@H](O)[C@@H]4O[C@H]34)on2)c(C)c1,-0.0066
18,COc1ccc([Si](C)(C)[C@@H]2[C@@H](CCO)O[C@]3(C(=O)N(Cc4ccc(NC(C)=O)cc4)c4ccccc43)[C@H]2C)cc1,0.16

row,Structure (SMILES),composite z-score
1,c1ccc(C2NCCc3c2[nH]c2ccccc32)cc1 (stereo unspecified),-0.101
2,CC(=O)C[C@H](O)[C@@H](NC(=O)OC(C)(C)C)C(C)C,-0.0963
3,CO[C@H]1O[C@H](CO)[C@@H](OC(=O)Nc2ccc(C#N)cc2)[C@H](OC(=O)c2cc3ccccc3[nH]2)[C@H]1OC(=O)c1cc2ccccc2[nH]1,-0.0011
4,CO[C@@H]1COC(=O)[C@@H]2CCCN2C(=O)[C@@H](C)COC(=O)[C@H](COCc2ccccc2)NC(=O)CC=C[C@H]1C,-0.172
5,COc1ccc(O[C@H]2C=C[C@@H](c3ccccc3)O[C@@H]2COC(=O)CCC(C)=NO[C@H](C)c2cn([C@@H]3COC[C@H]3O)nn2)cc1,-0.103
6,CC(CCC(=O)OC[C@H]1O[C@H](C#Cc2ccccc2)C=C[C@@H]1Oc1ccc(C)cc1)=NO[C@@H](C)c1cn([C@H](CO)Cc2ccccc2)nn1,-0.003
7,CO[C@H]1COC(=O)[C@H](C)COC(=O)CC=C[C@@H](C)[C@H](OC)COC(=O)CC=C[C@@H]1C,-0.128
8,CCc1cccc(NC(=O)O[C@H]2[C@H](OC(=O)Nc3ccc4c(c3)OCO4)[C@@H](OC(=O)Nc3ccc4c(c3)OCO4)[C@@H](OC)O[C@@H]2CO)c1,0.0073
9,CCOC(=O)C[C@H]1[C@H](OC(=O)c2cc3ccccc3oc2=O)[C@@H](NC(=O)c2ccc3ccccc3n2)c2cc(OCCCO)ccc2N1C(=O)c1ccccc1,0.0345
10,CCN1C(=O)[C@H]2[C@H]3[C@H](O)[C@H](O)CC(=NOCC=C(C)CCC=C(C)C)[C@H]3CC[C@H]2C1=O,-0.0471
11,O=C1[C@H]2[C@H]3[C@H](O)[C@H](O)CC(=NOCc4ccccc4)[C@@H]3CC[C@H]2C(=O)N1C1CCCCC1,-0.533
12,CC(C)=CCCC(C)=CCON=C1[C@H]2CCn3c(=O)n(Cc4cc5c(cc4Cl)OCO5)c(=O)n3[C@H]2[C@H](O)[C@@H]2O[C@H]12,-0.128
13,CCCNC(=O)OC[C@H]1O[C@H](CCON=C[C@@H](OC)[C@H](C)C=CCC(=O)OC)C=C[C@@H]1Oc1ccc(OC)cc1,-0.206
14,COC(=O)[C@H](C)NC(=O)[C@@H](C)CO,-0.0313
15,C=CCOC(=O)[C@H]1[C@@H]2C(=O)O[C@@H](c3ccccc3)[C@@H](c3ccccc3)N2[C@@H](c2ccc(OCCOC(=O)[C@H]3C[C@H]4C(=O)N5CCC[C@H]5C(=O)N4[C@H]3c3cccc(OCCO)c3)cc2)[C@]12C(=O)Nc1ccc(I)cc12,1.17
16,CCCCC(=C=CC[C@H](O)c1ccccc1OCCO)C[C@H](O)COCc1ccccc1,-0.0523
17,COc1ccc(-c2ccc3c(n2)CCCN3CC(O)CN2CCCc3nc(C)c(C)cc32)cc1 (stereo unspecified),0.276
18,C[C@H]1Cc2c(-c3ccccc3)nc3c(c2CO1)CN(CCOc1ccccc1)CC3,-0.0313
